Records with an inconclusive call do not appear. Entries that show only a call come without a potency. Unmarked numbers belong to inactive results. Calls of active or inactive are those of the source. Calls follow the shape of the dose curve; as a rule, active = well fitted inhibition curve with a large enough effect; inconclusive = small, poorly fitted or top-dose-only effect; inactive = no such curve, though single readings can be large or run the other way.
Assay: Primary qHTS for small molecule stabilizers of the endoplasmic reticulum resident proteome: Secreted ER Calcium Modulated Protein (SERCaMP) assay (AID 1508630)
Conditions: SH-SY5Y GLuc-SERCaMP (Gaussia luciferase released on ER calcium loss) secretion, thapsigargin, luminescence; series mostly up to 38.4 µM; activity change, negative = inhibition: at the top concentration
Source text: Assay Provider: Brandon K. Harvey Ph.D.
National Institute on Drug Abuse, National Institutes of Health, Baltimore, MD
Endoplasmic reticulum (ER) dysregulation is associated with human pathologies including neurodegenerative, cardiovascular, muscular, and diabetic conditions. Maintenance of ER calcium is critical for functions of the ER and its depletion can lead to loss of ER resident proteins, in a process termed exodosis. Therapeutic compounds capable of attenuating the redistribution of ER proteins under pathological conditions may slow or stop disease progression. To identify such compounds, we performed a quantitative high-throughput screen (qHTS) using the SERCaMP assay, which monitors secretion of ER resident proteins triggered by calcium depletion.
SERCaMP was initially developed as a reporter of ER calcium homeostasis using a Gaussia luciferase with a modified signal peptide and carboxy-terminus (GLuc-SERCaMP), modifications that confer secretion of the reporter in response to ER calcium depletion (Henderson et al., 2014). The assay was used to screen 9,501 compounds, including a collection of drugs approved by the FDA (US), EMA (EU), NHI (Japan), and HC (Canada) regulatory agencies (Huang et al., 2011). Since the SERCaMP reporter reflects the exodosis phenomenon (Trychta et al., 2018a), compounds identified in the screen have the potential to prevent exodosis by different mechanisms such as stabilizing ER calcium or augmenting ERS retrieval.
1. Henderson, M.J., Wires, E.S., Trychta, K.A., Richie, C.T., and Harvey, B.K. (2014). SERCaMP: a carboxy-terminal protein modification that enables monitoring of ER calcium homeostasis. Mol Biol Cell 25, 2828-2839.
2. Huang, R., Southall, N., Wang, Y., Yasgar, A., Shinn, P., Jadhav, A., Nguyen, D.T., and Austin, C.P. (2011). The NCGC pharmaceutical collection: a comprehensive resource of clinically approved drugs enabling repurposing and chemical genomics. Sci Transl Med 3, 80ps16.
3. Trychta, K.A., Back, S., Henderson, M.J., and Harvey, B.K. (2018a). KDEL Receptors Are Differentially Regulated to Maintain the ER Proteome under Calcium Deficiency. Cell Rep 25, 1829-1840 e1826.
SEQUENCE No. (1, 2, 3, etc.); […] (e.g., Cells, Incubation, Reagent, etc.); VALUE and DESCRIPTION.
1; Reagent; 5 uL; 1000 SH-SY5Y cells per wells
3; Compound; 23 nL; Control inhibitor / compound library
5; Reagent; 100 nM; Thapsigargin
7; Reagent; 1 uL; 0.5x coelenterazine
8; Detection; Luminescence; ViewLux imaging system
NOTES (numbers refer to sequence above)
1; SH-SY5Y human neuroblastoma cells stably expressing GLuc-SERCaMP (SH-SY5Y-GLuc-ASARTDL) cells were seeded in 1,536 well white tissue culture treated plates (Corning, Cat# 7464) in DMEM-high glucose-sodium pyruvate (ThermoFisher Scientific, Cat #10569) supplemented with 10% bovine growth serum (Hyclone), 10 U/ml penicillin (Gibco), 10 ug/ml streptomycin (Gibco), and 20 mM HEPES.
2; Assay plates were incubated for 5 hour at 37C in a humidified incubator containing 5% CO2.
3; qHTS libraries (23 nl, final concentrations of 1.53 uM, 7.67 uM, 38.3 uM) or controls (neutral control: DMSO, positive control: dantrolene) were added using a Kalypsis pin-tool Robotic System equipped with 1536 pinheads.
4; Cells were then incubated for 16 hours at 37C, 5% CO2.
5; Thapsigargin was added at 100 nM to deplete ER calcium stores.
6; Cells were incubated for 4 hour (37 °C, 5% CO2)
7; Gaussia luciferase in the medium was measured by adding 1 ul of 0.5x coelenterazine (final concentration 0.07x) prepared in Gaussia Luciferase Glow Assay Buffer (Pierce), without addition of the Cell Lysis Buffer Reagent.
8; Luminescence was measured using a ViewLux […] CCD imaging system (Perkin Elmer) equipped with clear filters. […] The same controls were also used for the calculation of the Z' factor, a measure of assay quality control, as previously described (Zhang et al., 1999). […]

**Q.** For C1CCC(C(CC2CCCCN2)C2CCCCC2)CC1 (stereo not given), which Potency is on record?
**A.** inactive

**Q.** For Nc1[nH]c(=O)ncc1F, which Potency is on record?
**A.** inactive

**Q.** With COc1cccc(N(C)C(=S)Oc2ccc3c(c2)CCCC3)n1 as the compound, how does the Potency read?
**A.** inactive

**Q.** With O=P(O)(O)C(O)(Cc1cccnc1)P(=O)(O)O as the compound, how does the “activity change, negative = inhibition” value read?
**A.** -13.2%

**Q.** Which Potency does the source give for CN1CCN(c2c(F)cc3c(=O)c(C(=O)O)cn(CCF)c3c2F)CC1 here?
**A.** inactive

**Q.** Which “activity change, negative = inhibition” value does the source give for NC(N)=NC(N)=NCCc1ccccc1 here?
**A.** 13.6%

**Q.** Which Potency does the source give for CCC(=O)O[C@]1(C(=O)CCl)[C@@H](C)C[C@H]2[C@@H]3CCC4=CC(=O)C=C[C@]4(C)[C@@]3(F)[C@@H](O)C[C@@]21C here?
**A.** inactive

**Q.** For COc1cc2c(Nc3ccc(Br)cc3F)ncnc2cc1OCC1CCN(C)CC1, which “activity change, negative = inhibition” value is on record?
**A.** 101%

**Q.** For CCN(CC)CCn1c(=O)c(Cc2ccc(OC)cc2)nc2ccccc21, which “activity change, negative = inhibition” value is on record?
**A.** 17.1%

**Q.** Which “activity change, negative = inhibition” value does the source give for CCn1cc(C(=O)O)c(=O)c2cc(F)c(N3CCN(C)CC3)cc21 here?
**A.** 56.1%

**Q.** Which Potency does the source give for CCN(CC)CC#CCOC(=O)C(O)(c1ccccc1)C1CCCCC1 (stereo not given) here?
**A.** inactive

**Q.** With CC(C)(C#N)c1cc(Cn2cncn2)cc(C(C)(C)C#N)c1 as the compound, how does the Potency read?
**A.** inactive

**Q.** With COc1nc(N)nc2c1ncn2[C@@H]1O[C@H](CO)[C@@H](O)[C@@H]1O as the compound, how does the “activity change, negative = inhibition” value read?
**A.** -24.9%

**Q.** For C[C@]12C=CC(=O)C=C1CC[C@@H]1[C@@H]2C(=O)C[C@@]2(C)[C@H]1CC[C@]2(O)C(=O)CO, which Potency is on record?
**A.** inactive

**Q.** With O[C@@H](CNC[C@H](O)[C@H]1CCc2cc(F)ccc2O1)[C@@H]1CCc2cc(F)ccc2O1 as the compound, how does the Potency read?
**A.** inactive

**Q.** For O=c1oc2c(O)c(O)cc3c(=O)oc4c(O)c(O)cc1c4c23, which “activity change, negative = inhibition” value is on record?
**A.** 28.1%

**Q.** Which Potency does the source give for Cc1cccc(N(C)C(=S)Oc2ccc3ccccc3c2)c1 here?
**A.** inactive

**Q.** Which “activity change, negative = inhibition” value does the source give for Cc1onc(-c2ccccc2Cl)c1C(=O)N[C@@H]1C(=O)N2[C@@H]1SC(C)(C)[C@@H]2C(=O)O here?
**A.** 5.74%

**Q.** Which Potency does the source give for COc1cc(NCc2ccc3nc(N)nc(N)c3c2C)cc(OC)c1OC here?
**A.** inactive

**Q.** Which “activity change, negative = inhibition” value does the source give for CCCc1cc(C(N)=S)ccn1 here?
**A.** -32.8%

**Q.** Which Potency does the source give for NNC(=O)c1ccncc1 here?
**A.** inactive

**Q.** With CCCCOc1ccc(CC(=O)NO)cc1 as the compound, how does the Potency read?
**A.** inactive

**Q.** With O=S(=O)(O)CCS as the compound, how does the Potency read?
**A.** inactive

**Q.** For COc1ncnc(NS(=O)(=O)c2ccc(N)cc2)c1OC, which Potency is on record?
**A.** inactive

**Q.** Which Potency does the source give for CCC(=O)O[C@]1(C(=O)SCF)[C@H](C)C[C@H]2[C@@H]3C[C@H](F)C4=CC(=O)C=C[C@]4(C)[C@@]3(F)[C@@H](O)C[C@@]21C here?
**A.** inactive

**Q.** With CCOC(=O)[C@H](CCc1ccccc1)N[C@H]1CS[C@H](c2cccs2)CN(CC(=O)O)C1=O as the compound, how does the “activity change, negative = inhibition” value read?
**A.** 414%

**Q.** With COc1ccc2c(c1)c(CC(=O)OCC(=O)O)c(C)n2C(=O)c1ccc(Cl)cc1 as the compound, how does the “activity change, negative = inhibition” value read?
**A.** -5.52%

**Q.** For CC1CC2C3CCC4=CC(=O)C=C[C@]4(C)[C@@]3(F)[C@@H](O)C[C@]2(C)[C@@]1(O)C(=O)CO (stereo not given in full), which Potency is on record?
**A.** inactive

**Q.** For Cn1c(=O)c2c(ncn2CC(O)CO)n(C)c1=O (stereo not given), which “activity change, negative = inhibition” value is on record?
**A.** -9.61%

**Q.** With O=C(O)C1CCCN(CCC=C(c2ccccc2)c2ccccc2)C1 (stereo not given) as the compound, how does the Potency read?
**A.** inactive

**Q.** For CCn1cc(C(=O)O)c(=O)c2cc(F)c(N3CCNCC3)nc21, which “activity change, negative = inhibition” value is on record?
**A.** -20.3%

**Q.** With Cc1cccc(Nc2ccncc2S(=O)(=O)NC(=O)NC(C)C)c1 as the compound, how does the “activity change, negative = inhibition” value read?
**A.** 9.32%

**Q.** With N=C(N)c1ccc(OCCCCCOc2ccc(C(=N)N)cc2)cc1 as the compound, how does the “activity change, negative = inhibition” value read?
**A.** 28.8%

**Q.** With Oc1c(Cl)cc(Cl)c2cccnc12 as the compound, how does the “activity change, negative = inhibition” value read?
**A.** -58.9%

**Q.** With O=C(O)CSCC(=O)NC1CCSC1=O (stereo not given) as the compound, how does the Potency read?
**A.** inactive

**Q.** For Nc1ccc(S(=O)(=O)Nc2ccccn2)cc1, which “activity change, negative = inhibition” value is on record?
**A.** 12.6%

**Q.** For C#CCN[C@@H]1CCc2ccccc21, which Potency is on record?
**A.** inactive

**Q.** Which Potency does the source give for O=C(NCC1CN(c2ccc(N3CCOCC3=O)cc2)C(=O)O1)c1ccc(Cl)s1 (stereo not given) here?
**A.** inactive

**Q.** Which “activity change, negative = inhibition” value does the source give for N[C@@H](Cc1ccc(O)c(O)c1)C(=O)O here?
**A.** -28.8%

**Q.** Which Potency does the source give for Cc1ccc(S(=O)(=O)N[C@@H](Cc2ccccc2)C(=O)CCl)cc1 here?
**A.** inactive

— PubChem BioAssay (NCATS)
